Source: PubChem
An excerpt weighted towards active compounds, which were near 19% of everything screened.
HepG2 tox: kills HepG2 cells in TGF-b inhibitor counter-screen | HepG2 CAGA-GFP viability, ATP luminescence, 18 h | Potency, µM (highest dose often 46.1 µM), without a hit: at the highest dose activity change, negative = cytotoxicity, most hits filed as cytotoxic | 0.76% of 410,000 active | AID 588856; further: potency means the concentration at half of the fitted maximal effect
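CellTiter-Glo luminescence gave cytotoxicity after 18 hours at 37 degrees C. The cells were HepG2 CAGA-GFP in 1% FBS DMEM, stimulated with 500 pg/mL TGF-beta after compound addition. %Activity was normalised to no-cell wells (complete cell-killing) and DMSO (no toxicity), and curves were fitted and classified.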
TGFb SMAD3 inh: TGF-b pathway inhibition; HepG2 CAGA-GFP TGF-b/SMAD3 reporter, GFP fluorescence, 18 h; TGF-beta stimulated, 500 pg/mL final; Potency, µM (highest dose often 46.1 µM), for the others: at the highest dose activity, negative = inhibition, most hits filed as inhibitors; 1.2% of 410,000 active; AID 588855; further: potency means the concentration at half of the fitted maximal effect; on the % scale 0 is the no-effect control and ±100 the full control effect; nearly all actives have a fitted effect of over 65% in size
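Cell-based qHTS in HEPG2 carrying a CAGA-GFP Smad reporter; compounds added before 500 pg/mL final TGF-beta, 18 h incubation at 37 degrees C, GFP fluorescence quantified per cell by imaging cytometry.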
IL1B secr inh: blocks inflammasome-driven IL-1 beta release; THP-1 LPS/ATP IL-1B secretion, AlphaLISA, 16 h; hits give low values; 4.7% of 360,000 active; AID 743279; activity change, % at 57.5 µM; in the data active means activity change below about -50%; inconclusive means mostly about -30% to -49%; further: on the % scale 0 is the no-effect control and ±100 the full control effect
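Secreted IL-1B measured by AlphaLISA bead assay after 16 h compound exposure of THP-1 cells; compounds (final up to 57.5 uM) added 1 h before LPS (250 ng/mL) and ATP (1.25 mM) stimulation; lower signal means less secretion.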
DT40 TDP1 no CPT: qHTS for Inhibitors of human tyrosyl-DNA phosphodiesterase 1 (TDP1): qHTS in cells in absence of CPT | 15% of 420,000 active | Potency, µM (top dose mostly 46.2 µM), inactives show at the top dose activity change, negative = growth inhibition, most hits filed as inhibitors | DT40 Tdp1-/- hTDP1 cells, no CPT, ATP luminescence, 48 h; further: potency means the concentration at half of the fitted maximal effect; on the % scale 0 is the no-effect control and ±100 the full control effect; nearly all actives have a fitted effect of over 55% in size
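Camptothecin absent (DMSO only). Human TDP1-complemented DT40 knockout cells, 400 cells/well, 37 °C for minimum 48 hr; ATP measured via CellTiter-Glo, 30 min dark incubation, luminescence.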
S-ASM inh: blocks human secretory acid sphingomyelinase; 0.006% of 340,000 active; placental ASM, HMU-PC fluorogenic substrate, 60 min; Potency, µM (series often up to 57.5 µM), for inactives: at the top dose activity change, negative = inhibition, most hits filed as inhibitors; AID 504937; further: potency means the concentration at half of the fitted maximal effect
Target sequence (P17405 47-631 limits assumed): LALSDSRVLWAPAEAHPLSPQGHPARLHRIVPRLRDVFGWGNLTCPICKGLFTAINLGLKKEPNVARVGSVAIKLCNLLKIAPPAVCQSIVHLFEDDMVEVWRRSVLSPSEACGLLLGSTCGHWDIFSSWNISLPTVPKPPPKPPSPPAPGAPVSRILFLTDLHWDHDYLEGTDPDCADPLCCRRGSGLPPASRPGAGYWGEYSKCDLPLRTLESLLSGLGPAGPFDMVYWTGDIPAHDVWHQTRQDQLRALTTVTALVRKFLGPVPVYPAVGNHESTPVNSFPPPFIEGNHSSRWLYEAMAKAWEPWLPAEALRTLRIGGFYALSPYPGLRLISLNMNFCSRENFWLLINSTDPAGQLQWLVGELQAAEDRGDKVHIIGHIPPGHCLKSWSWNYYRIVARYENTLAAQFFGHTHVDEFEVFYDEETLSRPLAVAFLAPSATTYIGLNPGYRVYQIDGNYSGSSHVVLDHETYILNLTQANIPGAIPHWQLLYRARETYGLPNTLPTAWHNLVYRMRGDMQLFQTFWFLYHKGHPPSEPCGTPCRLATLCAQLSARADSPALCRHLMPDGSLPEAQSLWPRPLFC
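Fluorogenic HMU-PC substrate (9 uM final) is turned over by placental ASM in 60 min at 37 C after a 10 min compound preincubation. Reaction ended by alkaline stop (pH 10), with fluorescence read at 386/447 nm.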
DT40 TDP1 CPT: DT40-hTDP1 cell growth loss with CPT. chicken DT40 Tdp1-/-;hTDP1 cells + 20 nM CPT, ATP luminescence, 48 h. Potency, µM (top dose mostly 46.2 µM), without a hit: at the top dose activity change, negative = growth inhibition, actives largely listed as inhibitors. 12% of 420,000 active. AID 686979; further: potency means the concentration at half of the fitted maximal effect; on the % scale 0 is the no-effect control and ±100 the full control effect; nearly all actives have a fitted effect of over 55% in size
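Cell growth measured by CellTiter-Glo luminescence after a minimum 48 h, 37 C compound exposure with 20 nM CPT in Tdp1-knockout DT40 cells stably expressing hTDP1, seeded 400/well; qHTS titration format.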
Starred values were filed as active, the others as inactive. Unless noted, the call rests on the fitted dose curve; in most records, active means well fitted curve in the direction sought with a large enough effect; inconclusive means small, poorly fitted or top-dose-only effect, or another doubt; inactive means no such curve, though single readings can be large; an effect the other way counts as inactive or inconclusive.

Results for CS(=O)c1nc(-c2ccc(Br)cc2)cc(-c2ccccc2)c1C#N (stereo not given) ?
HepG2 tox: -7%; TGFb SMAD3 inh: -8%; IL1B secr inh: -70*; DT40 TDP1 no CPT: 2.6µM*; S-ASM inh: -13%; DT40 TDP1 CPT: 1.8µM*

Results for O=C(CSc1nc2cc(C(=O)O)ccc2c(=O)n1-c1ccc(F)cc1)Nc1ccc(F)c(F)c1F ?
HepG2 tox: -11%; TGFb SMAD3 inh: -5%; IL1B secr inh: 6; DT40 TDP1 no CPT: -25%; S-ASM inh: 8%; DT40 TDP1 CPT: -10%

How did CCCC(=O)Nc1ccc2nc(SCC(=O)Nc3ccc(N4CCOCC4)c(Cl)c3)sc2c1 do in these assays?
HepG2 tox: -18%; TGFb SMAD3 inh: -1%; IL1B secr inh: -50*; DT40 TDP1 no CPT: 16µM*; S-ASM inh: -9%; DT40 TDP1 CPT: -82%

Results for CCOc1ccc(C(=O)NCCc2sc(-c3ccc(OC)c(OC)c3)nc2C)cc1 ?
HepG2 tox: -1%; TGFb SMAD3 inh: 0%

What do the screens show for `COc1cccc(CNc2nccn(-c3cc(C)cc(C)c3)c2=O)c1`?
HepG2 tox: -32%; TGFb SMAD3 inh: -24%; DT40 TDP1 no CPT: inconclusive; DT40 TDP1 CPT: inconclusive

Results for CC(C)[C@@H](COc1ccccc1)N1CCN(Cc2ccccc2)CCC1=O ?
HepG2 tox: -27%; TGFb SMAD3 inh: 0%; IL1B secr inh: -4; DT40 TDP1 no CPT: inconclusive; S-ASM inh: -2%; DT40 TDP1 CPT: 11µM*

Results for CCOC(=O)NC(=O)COC(=O)c1cccc2ccccc12 ?
HepG2 tox: -21%; TGFb SMAD3 inh: -1%; IL1B secr inh: -7; DT40 TDP1 no CPT: -8%; S-ASM inh: -2%; DT40 TDP1 CPT: 3%

Results for Cc1ccc(-n2ncc3c(N(CCO)Cc4ccccc4)ncnc32)cc1 ?
HepG2 tox: -10%; TGFb SMAD3 inh: inconclusive; DT40 TDP1 no CPT: 8.2µM*; DT40 TDP1 CPT: 12µM*

How did COC(=O)c1cc(OC)c(OC)cc1NC(=O)CN1C(=O)c2ccccc2C1=O do in these assays?
HepG2 tox: 3%; TGFb SMAD3 inh: 16%; IL1B secr inh: 18; DT40 TDP1 no CPT: -6%; S-ASM inh: -3%; DT40 TDP1 CPT: 0%

What do the screens show for `C[C@]1(Cn2ccnn2)[C@H](C(=O)O)N2C(=O)C[C@H]2S1(=O)=O`?
DT40 TDP1 no CPT: -15%; DT40 TDP1 CPT: 7%

How did O=c1[nH]c2ccccc2n1Cc1ccc(Cl)cc1 do in these assays?
HepG2 tox: -1%; TGFb SMAD3 inh: -8%; IL1B secr inh: -4; DT40 TDP1 no CPT: inconclusive; S-ASM inh: 0%; DT40 TDP1 CPT: -20%

Results for ON=C1c2cc(OCCN3CCCCC3)ccc2-c2ccc(OCCN3CCCCC3)cc21 ?
HepG2 tox: -53%; TGFb SMAD3 inh: inconclusive; IL1B secr inh: -97*; DT40 TDP1 no CPT: 8.2µM*; S-ASM inh: -1%; DT40 TDP1 CPT: 7.3µM*

What do the screens show for `CN(CCCc1cnc[nH]1)C(=S)NCCCN(Cc1ccc(Cl)cc1)c1ccc(Br)cn1`?
HepG2 tox: -91%; TGFb SMAD3 inh: 7.1µM*; DT40 TDP1 no CPT: inconclusive; DT40 TDP1 CPT: inconclusive

Results for CCOc1ccc(C(=O)N(Cc2ccc(OC)cc2)Cc2cc3cc(OC)ccc3[nH]c2=O)cc1 ?
HepG2 tox: 1%; TGFb SMAD3 inh: 0%; IL1B secr inh: 4; DT40 TDP1 no CPT: -20%; S-ASM inh: 16%; DT40 TDP1 CPT: -11%

What do the screens show for `Cc1ccc(N2N=C(C(=O)O)CCC2=O)cc1Cl`?
HepG2 tox: 2%; TGFb SMAD3 inh: 9%; IL1B secr inh: 12; DT40 TDP1 no CPT: 13%; S-ASM inh: 3%; DT40 TDP1 CPT: 3%

What do the screens show for `CC(C)C(OC(=O)CN1C(=O)c2ccccc2C1=O)C(=O)NC1CCCC1` (stereo not given)?
HepG2 tox: 3%; TGFb SMAD3 inh: 4%; IL1B secr inh: 21; DT40 TDP1 no CPT: 2%; S-ASM inh: 0%; DT40 TDP1 CPT: 10%

What do the screens show for `COC(=O)CCC(=O)Nc1cc(OC)c(OC)cc1Cc1nccc2cc(OC)c(OC)cc12`?
HepG2 tox: 9%; TGFb SMAD3 inh: 48%; IL1B secr inh: -9; DT40 TDP1 no CPT: 4%; S-ASM inh: -1%; DT40 TDP1 CPT: 7%

How did COC(=O)c1c(C)oc2c1cc(NS(=O)(=O)c1c(C)cc(C)cc1C)c1ccccc12 do in these assays?
HepG2 tox: -36%; TGFb SMAD3 inh: inconclusive; DT40 TDP1 no CPT: 21µM*; DT40 TDP1 CPT: 12µM*

What do the screens show for `COc1cccc(C(=O)OC(C)C(=O)Nc2ccc3c(c2)OCO3)c1` (stereo not given)?
HepG2 tox: -10%; TGFb SMAD3 inh: -14%; IL1B secr inh: 28; DT40 TDP1 no CPT: 8.2µM*; S-ASM inh: -2%; DT40 TDP1 CPT: 13µM*

Results for Cc1c(C(=O)NC2CCCc3ccccc32)oc2ccc(S(=O)(=O)N3CCCCC3)cc12 (stereo not given) ?
HepG2 tox: 0%; TGFb SMAD3 inh: -15%; IL1B secr inh: 23; DT40 TDP1 no CPT: inconclusive; S-ASM inh: 6%; DT40 TDP1 CPT: 0.26µM*

What do the screens show for `CCc1ccc(C(=O)Nc2ccc3nc(C)ccc3c2)cc1`?
HepG2 tox: -18%; TGFb SMAD3 inh: 0%; IL1B secr inh: inconclusive; DT40 TDP1 no CPT: inconclusive; S-ASM inh: -1%; DT40 TDP1 CPT: inconclusive

Results for CN(C)/C=C\C(=C/C(=O)C(F)(F)F)Nc1ccccc1Oc1ccccc1 ?
HepG2 tox: -19%; TGFb SMAD3 inh: inconclusive; IL1B secr inh: -98*; DT40 TDP1 no CPT: 18µM*; S-ASM inh: -6%; DT40 TDP1 CPT: inconclusive

What do the screens show for `O=C(c1cccc([N+](=O)[O-])c1)N1CCN(S(=O)(=O)N2CCCCC2)CC1`?
HepG2 tox: -4%; TGFb SMAD3 inh: 2%; IL1B secr inh: 33; DT40 TDP1 no CPT: -13%; S-ASM inh: -3%; DT40 TDP1 CPT: -27%

How did CCOc1ccc(S(=O)(=O)N2CCCC(C(=O)NCc3ccncc3)C2)cc1Cl (stereo not given) do in these assays?
HepG2 tox: -14%; TGFb SMAD3 inh: -7%; IL1B secr inh: -21; DT40 TDP1 no CPT: inconclusive; S-ASM inh: -2%; DT40 TDP1 CPT: -18%

Results for CC(=O)N1CCc2cc(Br)cc(S(=O)(=O)N3CCc4ccccc43)c21 ?
HepG2 tox: 0%; TGFb SMAD3 inh: 20%; IL1B secr inh: 46; DT40 TDP1 no CPT: inconclusive; S-ASM inh: -7%; DT40 TDP1 CPT: -15%
